Source: PubChem
Compounds with a hit are over-represented: about 5.7% of the library has one in this group of screens.
hgDAF-12 ag: hgDAF-12 agonism, primary luciferase screen | AID 687014 | activation, % at 6.8 µM | HEK293 GAL4-hgDAF12 UAS-luciferase reporter, agonist luminescence; normalized to butyrate control | 370,000 tested, 1.8% active;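 active means activation above a cutoff set at the mean of all screened compounds plus 3 SD, cut at about 10% in these data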
ssDAF-12 act: activators of S. stercoralis DAF-12 nuclear receptor. AID 652126. activation, % at 6.8 µM. HEK293 ssDAF-12/GRIP1 lit1-tk-luc reporter, luminescence; % of 3 µM dafachronic acid response. 370,000 tested, 1% active;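 active means activation above the mean over all tested compounds plus 3 SD, cut at about 0.9% in these data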
hcDAF-12 act: activators of H. contortus DAF-12 nuclear receptor | HEK293 hcDAF-12 lit1-tk-luc reporter, luminescence; 0% DMSO, 100% Δ7-dafachronic acid | activation, % at 6.8 µM | 370,000 tested, 1.4% active | AID 652067;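 active means activation above the mean of all tested compounds plus 3 SD, cut at about 5.5% in these data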
DAX1 inh-1: NR0B1 (DAX1) inhibition | 340,000 tested, 0.99% active | HEK293 Gal4-DAX1 luciferase reporter, luminescence | P51843 | inhibition, % at 6.75 µM;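 active means inhibition above the mean over all tested compounds plus 3 SD, cut at about 4.2% in these data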;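 further: inhibition shows as a rise in luminescence from relieved DAX1 repression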
AHR activator: activators of human aryl hydrocarbon receptor | P35869 | AHR-responsive luciferase reporter cells, luminescence | activation, % at 5 µM | 320,000 tested, 2.5% active; in the data active means activation above about 47%
DAX1 inh-2: blocks DAX1 repression of SF-1 activated StAR promoter; HEK293T StAR-luciferase reporter, SF-1/DAX-1 repression relief; 370,000 tested, 1.1% active; AID 652010; inhibition, % at 6.8 µM;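 active means inhibition above the mean over all tested compounds plus 3 SD, cut at about 3.6% in these data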;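 further: higher inhibition means more luminescence from relief of DAX-1 repression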
Hits are given with their value; i = inactive; nt = no result shown.

SMILES	hgDAF-12 ag	ssDAF-12 act	hcDAF-12 act	DAX1 inh-1	AHR activator	DAX1 inh-2
CC(=O)c1cccc(Nc2ncnc3ccc(Br)cc23)c1	i	i	i	i	73.6	i
Cc1[nH]c2ccccc2c1/C=N/NC(=O)c1cccc([N+](=O)[O-])c1	i	i	i	nt	48.1	i
c1ccc(-n2ncc3c(NCCCN4CCOCC4)ncnc32)cc1	i	i	i	i	i	i
Cc1cc(NC(=O)CSc2nnc(-c3cccc(Cl)c3)o2)no1	i	i	i	i	i	i
CCc1ccc(N2CC34C=CC(O3)C(C(=O)OC)C4C2=O)cc1 (configuration not stated)	i	i	i	4.4	i	i
CC(=O)Nc1ccc(SC[C@H](CC(C)C)N2CCN(CCc3ccccc3)CCC2=O)cc1	i	i	i	i	48.3	i
CCOc1cc(/C=N/NC(=O)c2cccnc2)ccc1OC(=O)c1ccco1	i	i	i	i	i	i
O=C(N/N=C\c1cc2c(cc1Cl)OCO2)c1cccs1	13	i	i	i	78	i
COc1ccc(C=NNC(=O)c2ccncc2)cc1	i	i	i	nt	nt	i
COc1ccccc1N(CC(=O)Nc1ccc2c(c1)OCCO2)S(=O)(=O)c1ccc(C)cc1	i	i	i	i	i	i
Cc1cc(C)nc(Nc2ccccc2F)n1	i	i	i	i	i	i
CCOC(=O)C1=CCN(S(=O)(=O)c2ccc(F)cc2)C1c1cccc(F)c1 (configuration not stated)	i	i	i	nt	nt	i
Cc1nc(Cl)sc1C(=O)Nc1ccc(Cl)cc1	i	i	i	i	93	i
CC(C)n1nnnc1C1c2ccccc2C(=O)N1CCc1ccccc1F (configuration not stated)	15	i	5.7	nt	nt	i
Cc1cc(C)cc(N=C2NC(=O)/C(=C/c3cccs3)S2)c1	i	i	i	i	56	i
Oc1ccccc1C=NN=CC=Cc1ccccc1	i	i	i	i	nt	i
Cn1c(=O)c2cc(NC(=O)Nc3cccnc3)ccc2n1-c1ccc(C(C)(C)C)cc1	i	i	i	nt	nt	i
O=C(O)CC1(CC(=O)Nc2ccc3c(c2)OCCCO3)CCCCC1	i	i	i	i	i	i
CCCc1nnc(NC(=O)c2cccc(OC)c2)s1	13	i	i	i	i	4.0
COc1cc(NC(=O)c2cc(-c3ccc4c(c3)OCO4)on2)cc(OC)c1OC	i	i	i	i	i	i
CCn1c(=O)c([N+](=O)[O-])c(NCc2ccco2)c2ccccc21	i	i	i	nt	i	i
Nc1c(C(=O)O)sc2nc3c(cc12)CCCC3	i	i	i	nt	i	i
O=C(Nc1nc2c(Cl)ccc(Cl)c2s1)c1ccco1	i	i	5.6	i	i	i
COc1ccc(C(=O)O/N=C(\N)c2ccncc2)cc1OC	i	i	i	i	i	i
Cc1cc(NC(=O)C(C)C)n(-c2nc3ccccc3s2)n1	i	0.9	i	i	i	i
SMILES	hgDAF-12 ag	ssDAF-12 act	hcDAF-12 act	DAX1 inh-1	AHR activator	DAX1 inh-2
COC(=O)[C@]12CCCCC=C1N(Cc1ccc(OC)cc1)C(=O)[C@@H]2CC(=O)NCCC(C)C	i	i	i	nt	nt	i
C[C@H]1CCCN1c1ccc2c(c1)O[C@H]1CCN(C1)S2(=O)=O	i	i	i	nt	nt	i
N/C(=N\OC(=O)c1ccccc1Br)c1ccc([N+](=O)[O-])cc1	i	i	6.1	i	i	i
COc1ccc(C2/C=C\CN(C(=O)OCC3c4ccccc4-c4ccccc43)CC(=O)N2Cc2cccc(F)c2)cc1 (configuration not stated)	i	i	i	i	nt	3.7
CCc1ccc(N2CC34C=CC(O3)C(C(=O)OC(C)C)C4C2=O)cc1 (configuration not stated)	i	i	i	i	i	i
Cc1cccc(OCCOC(=O)c2c(-c3ccccc3)noc2C)c1	i	i	i	i	i	i
C/C(=N\NC(=O)c1c(Cl)cnn1C)c1cccnc1	i	i	i	i	nt	4.3
COC(=O)C1=C(C)N(Cc2ccc(Cl)cc2)C(=S)NC1c1ccccc1 (configuration not stated)	i	i	i	nt	nt	i
CCc1ccc(-c2nc(CS(=O)CC(=O)O)c(C)o2)cc1 (configuration not stated)	12	i	i	i	i	i
COc1ccccc1-c1sc2cc3c(cc2c1C#Cc1cncn1C)OCO3	i	i	i	i	65	i
Cc1ccc2nc(-c3ccc(F)cc3)c(Cc3ccsc3)n2c1	10	i	i	nt	nt	i
CN1C(=O)[C@@](O)(c2cccn2C)c2cc(Cl)ccc21	i	0.9	i	nt	nt	i
S=C(N/N=C/c1cccs1)NC1CC2CCC1C2 (configuration not stated)	11	i	i	nt	i	i
Cc1cc(C)nc(/N=C(\N)Nc2ccc3c(c2)OCCO3)n1	i	i	i	i	72	i
COc1ccc(-c2cc(=O)oc3c(C)c(OC(C)C(=O)NCc4ccccn4)ccc23)cc1 (configuration not stated)	i	i	i	i	i	i
Cc1cccc2cn[nH]c12	i	i	i	i	i	i
